PMC13494018

B1: design_488_244881a1-ba0c-4c08-ad9c-1f64cf93580a_302_dldesign_0_cycle1_af2pred (protein)
chain: MMAEYEARARELFEKAAASDPETARKIGEEMVKLAKEDVEFGNVAALVAAQVAAESGSPVLRQIQAAIARTVIEQLA
B2: design_487_778f5c6d-c470-43b8-8f82-464af6177e08_1544_dldesign_0_cycle1_af2pred (protein)
chain: AALQQANAALKAAQSLVDHVKKNPEFSPESIIKVADVAIELAKQAEEEAAKADPEVAKKAKEAKEEAEKIKKEAA
B3: design_487_778f5c6d-c470-43b8-8f82-464af6177e08_2394_dldesign_0_cycle1_af2pred (protein)
chain: AAEEAERIIEGNRQLGLAIAEGSASKEEMKAKVDEAVEKARKAVEEDPEKGPEYALELFTKTNKEIMLQALAELT
B4: design_487_778f5c6d-c470-43b8-8f82-464af6177e08_1075_dldesign_0_cycle1_af2pred (protein)
chain: AAAEEAKKLVKEAKALLKAAEATGNLALAQAALEKALEAIALGAEVNKERPLPVAVEAVRLAGRAYALVRQLTA
B5: design_488_244881a1-ba0c-4c08-ad9c-1f64cf93580a_204_dldesign_0_cycle1_af2pred (protein)
chain: LAATRAAANAVLTRASKLNLQAVADPALAEVAALANQAIALALAGLADPATLAADTAAAAAVLDQAEALAKLVA
B6: design_487_778f5c6d-c470-43b8-8f82-464af6177e08_2068_dldesign_0_cycle1_af2pred (protein)
chain: AAAEAAAAAEAQEKAKEAAEKAVENIDDPELAEKYAEEAGKALLAGADLEEVLTYANSLNPEVARLIARAYARLGAAAVRA
B7: design_487_778f5c6d-c470-43b8-8f82-464af6177e08_1924_dldesign_0_cycle1_af2pred (protein)
chain: MEKETEELLKKAKELIEKAKELAKEVLKKDPISGRGIQAAVKSAEELLKRGIEGEDSLRYAKQALELAKVALEMAKATLAA
B8: design_487_778f5c6d-c470-43b8-8f82-464af6177e08_1639_dldesign_0_cycle1_af2pred (protein)
chain: GALAVQTARASAAQAVAAVAAAPAEEAPARVAAAEKLLAVLDGIAEAASPEAGAQIRAIVDAARAAIAATAAAKAAA
B9: design_487_778f5c6d-c470-43b8-8f82-464af6177e08_1484_dldesign_0_cycle1_af2pred (protein)
chain: SRLEELRRRRDEYVAQLEVAIAELEELSKRAVTEEARRAAEEARALVEEGDKDPERGANIVGRALVQAQAALARARRLNEAA
B10: design_487_778f5c6d-c470-43b8-8f82-464af6177e08_1105_dldesign_0_cycle1_af2pred (protein)
chain: AAQLALARATLIAAADSLERLAAQAGPAYAPVAAEAAALRAAAEAGTLTADEANAALGRLLDQMEAISAEIR
B11: design_487_778f5c6d-c470-43b8-8f82-464af6177e08_816_dldesign_0_cycle1_af2pred (protein)
chain: GSMEELAKLRAEAEEKLAAAQAVVERPAETVTLEELNAALAQAVEAARLFQEVGDRELLAEAFRVAATLAARAVEVAA
B12: design_487_778f5c6d-c470-43b8-8f82-464af6177e08_978_dldesign_0_cycle1_af2pred (protein)
chain: KSPTEQVAEYAAKVRAKAPKGEEIARLLFSYNAAYQADPAKGKEKEKELKALAKENPEAKEYVEAAVAAVKA
B13: design_487_778f5c6d-c470-43b8-8f82-464af6177e08_1129_dldesign_0_cycle1_af2pred (protein)
chain: AEELRERMKKSADGAIEVINDLTAYGIAHPEHAALARAALTGLGTNMIAAAAANPVSKELAEKLAAALTAATAAIDAA
B14: design_487_778f5c6d-c470-43b8-8f82-464af6177e08_2029_dldesign_0_cycle1_af2pred (protein)
chain: ATAAEIAARMGAAIKRNALANMDEIAAELADDPELAAKRLAAVVENARKMLEAAGLTPEEVAALVAELEARADELVEANRA
B15: design_487_778f5c6d-c470-43b8-8f82-464af6177e08_901_dldesign_0_cycle1_af2pred (protein)
chain: DELEKKIKEELEKAKEYLKKGKELFEAGKYKEAAAEFEKAIEYASKAMELAAEAGPKYNKYGVEASKVANEAYKLRQQALAK
B16: design_488_244881a1-ba0c-4c08-ad9c-1f64cf93580a_123_dldesign_0_cycle1_af2pred (protein)
chain: GGEEEGEELLERGREAAEEIARLPLSETERLARLTGEALEYAREAARVAGGEKAREILTAISRAHAASVA
B17: design_487_778f5c6d-c470-43b8-8f82-464af6177e08_1035_dldesign_0_cycle1_af2pred (protein)
chain: VEEIVERVNAALARATRAALAGGPEAAARTAELMRRAAEAVRLAREDPEAGKKIADEVEAEVDALLAAVA
B18: design_487_778f5c6d-c470-43b8-8f82-464af6177e08_1978_dldesign_0_cycle1_af2pred (protein)
chain: AKEKAIEEITALRELAVKAAEEVGKEEEKEKIKELTEKAIEALDNPEESARLITKAAAIAVEVAPEKAAQIRRLASAAIQAALAT
B19: design_487_778f5c6d-c470-43b8-8f82-464af6177e08_1348_dldesign_0_cycle1_af2pred (protein)
chain: AEKKREEAKKLVEEAKKLAEKGDFEKAVEKLREAVALDPSVIGEALEAVKVIAEKNPAAAPAASLAIIRAAQEA
B20: design_487_778f5c6d-c470-43b8-8f82-464af6177e08_1381_dldesign_0_cycle1_af2pred (protein)
chain: MVEKAIEMVEKATKEAAARAPAKAEEIKKLGEKFKKEVEYLGKLNPESGLVMARGAVGALKDIADKEAKA
B21: design_487_778f5c6d-c470-43b8-8f82-464af6177e08_1117_dldesign_0_cycle1_af2pred (protein)
chain: MNVEEAKAQIEALMNRARGYFMRGAALAGTPEGAALNAKGAALLAEAEALAKEAGPEAQKVFAELKAKMDAAVNAVAN
B22: design_487_778f5c6d-c470-43b8-8f82-464af6177e08_1099_dldesign_0_cycle1_af2pred (protein)
chain: AAEEVAKKFAKAVLRIALKQIDENAADPELVKKIADNAVKLLNSLSDGAAVAKAEAEKIKAHAEATIAKAKAAKA
B23: design_487_778f5c6d-c470-43b8-8f82-464af6177e08_2307_dldesign_0_cycle1_af2pred (protein)
chain: AAEAEEEAKKLAEEAAKLVAAVDPSIAEEVAKALELGNLAQVKTMLVLAQSAYESTDPAARALALANLRTVAAQAIARAA
B24: design_487_778f5c6d-c470-43b8-8f82-464af6177e08_718_dldesign_0_cycle1_af2pred (protein)
chain: MKKEEAIRALAAAAARAAKLAVDPRTAAVANKALEVVVSAMEEVEASEDEEEAVEIAEKALAEADKLLAEAAKAA
B25: design_488_244881a1-ba0c-4c08-ad9c-1f64cf93580a_236_dldesign_0_cycle1_af2pred (protein)
chain: PVERAIRLAEGAITFLEGLIVARKDGNAAGAAAYAQAAKTLLEELAKLLPGEIAKEATEAAKLAADPATAEKALALAKKILERIKKE
B26: design_487_778f5c6d-c470-43b8-8f82-464af6177e08_1416_dldesign_0_cycle1_af2pred (protein)
chain: DEEERKKKAAEIMKKQAEKLKALAAADPANALTYRAAAALFEAAAIETLKDPEKGLKVGEDAVGLMAQVPAVAPEAKAAYEKAKALL
B27: design_487_778f5c6d-c470-43b8-8f82-464af6177e08_749_dldesign_0_cycle1_af2pred (protein)
chain: GAEEALLAEARALLARAQGLLIEAAKQLKTDPAAAIKLAEEAKKLAEKAKELAKKLGRRGPGLQAMADAVIDSAKALKAQAEAAL
B28: design_487_778f5c6d-c470-43b8-8f82-464af6177e08_1334_dldesign_0_cycle1_af2pred (protein)
chain: AGGYAVLAQNTLARARALAAQGPAALPEIEAQARILQQVAEAAAQAGDAEGAATAAANAEQARALAEEARRA
B29: design_487_778f5c6d-c470-43b8-8f82-464af6177e08_1277_dldesign_0_cycle1_af2pred (protein)
chain: EKEEAKKKAEELLKEIKKLAKEAAASDAETANKYLAKAVETAKELYELAKKIGEEGKELAKEANAALAAAAKAAMDKVQ
B30: design_487_778f5c6d-c470-43b8-8f82-464af6177e08_1347_dldesign_0_cycle1_af2pred (protein)
chain: AAEAETQAALAQLQATMHELMRIAAQALALGDAELAQEALEAVVKGQEGLADPSIVKATAEEVSAARERLRARVEALRAA
B31: design_487_778f5c6d-c470-43b8-8f82-464af6177e08_1930_dldesign_0_cycle1_af2pred (protein)
chain: AQAAADAAEALSELAIKFSKLAKKISPEAAAYFARAAGYFLRASGILRAGGDAAAAAAALAKGLALFLLGLAILKKVLS
B32: design_488_244881a1-ba0c-4c08-ad9c-1f64cf93580a_114_dldesign_0_cycle1_af2pred (protein)
chain: AAAALAGEVSAELVEIVGEAARVLGEAERLGDAEVVALAREARALANKALAALAAGDVEKAVEYAKKAREKLEEARRRLEEVKRR
B33: design_488_244881a1-ba0c-4c08-ad9c-1f64cf93580a_165_dldesign_0_cycle1_af2pred (protein)
chain: MTPADQLIELARAIVEQAKASDPETAAVNAAGAEAAAGALRNYAAANPETGPKAEAAAKEAEAAAKAIKAAVAAAK
B34: design_487_778f5c6d-c470-43b8-8f82-464af6177e08_1130_dldesign_0_cycle1_af2pred (protein)
chain: MTTEETARQQRENVEQVGRVAGLPEQAAELARAMEERAIREGLSNEEIIAEASRLSAQINRQALAAAQAA
B35: design_487_778f5c6d-c470-43b8-8f82-464af6177e08_1892_dldesign_0_cycle1_af2pred (protein)
chain: AAQALLAQANAALGQLLDLAAEASASSPEEAARATAQMRETAAAAQAAAAAAAAQDPAIAPQAQAIAASAAALARNAEELVAAR
B36: design_487_778f5c6d-c470-43b8-8f82-464af6177e08_920_dldesign_0_cycle1_af2pred (protein)
chain: ESVREAARKVKELAEALAAQAKAAGDEEAAKLAEEAAKLAEEAEKKAEEDPEEAKRLIVEALRLLNRAFALLVAAS
B37: design_487_778f5c6d-c470-43b8-8f82-464af6177e08_1499_dldesign_0_cycle1_af2pred (protein)
chain: DEAELLEAINRAGRETRERLLALGESEAEATRAASAVQVVGYAALTGNAEAEAIGMASLATVGKGRPVAVAAAEEVADRIRAA
B38: design_487_778f5c6d-c470-43b8-8f82-464af6177e08_1159_dldesign_0_cycle1_af2pred (protein)
chain: DTAAALAAAAAAAAALAKADPALAPAALAITQANLAAILDLAEETKAANPEVPAAVGETFNTAITTASTAYATALKLAQ
B39: design_487_778f5c6d-c470-43b8-8f82-464af6177e08_620_dldesign_0_cycle1_af2pred (protein)
chain: GAKSKALQKLFQQANELHKLAIAAKKPEAKKIYNEAAGTALDFAEKAQAGGDEEAEKLAKEAEKIAKEAKEKALAIE

biological target: CD276, Q5ZPR3
Sequence (Q5ZPR3 whole entry): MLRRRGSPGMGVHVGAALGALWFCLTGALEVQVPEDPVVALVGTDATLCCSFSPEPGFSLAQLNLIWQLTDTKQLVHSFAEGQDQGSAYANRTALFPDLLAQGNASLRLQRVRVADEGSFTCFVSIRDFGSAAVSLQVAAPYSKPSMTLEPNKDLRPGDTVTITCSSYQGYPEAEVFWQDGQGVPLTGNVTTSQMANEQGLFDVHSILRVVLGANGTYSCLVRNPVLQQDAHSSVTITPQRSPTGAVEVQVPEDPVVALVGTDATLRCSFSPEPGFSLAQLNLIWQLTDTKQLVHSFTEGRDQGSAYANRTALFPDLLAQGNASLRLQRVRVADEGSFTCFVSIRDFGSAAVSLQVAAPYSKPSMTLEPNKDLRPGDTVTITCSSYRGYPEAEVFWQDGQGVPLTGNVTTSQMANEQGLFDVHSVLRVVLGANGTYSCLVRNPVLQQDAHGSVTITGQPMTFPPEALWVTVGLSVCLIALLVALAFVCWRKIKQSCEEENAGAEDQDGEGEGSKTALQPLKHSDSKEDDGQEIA

Binding in a display sort, inactive:
B1 not found
B2 not found
B3 not found
B4 not found
B5 not found
B6 not found
B7 not found
B8 not found
B9 not found
B10 not found
B11 not found
B12 not found
B13 not found
B14 not found
B15 not found
B16 not found
B17 not found
B18 not found
B19 not found
B20 not found
B21 not found
B22 not found
B23 not found
B24 not found
B25 not found
B26 not found
B27 not found
B28 not found
B29 not found
B30 not found
B31 not found
B32 not found
B33 not found
B34 not found
B35 not found
B36 not found
B37 not found
B38 not found
B39 not found
